Measurements published in PubChem BioAssay (NCATS).
Inconclusive results are not listed. Active and inactive are the calls of the source. The call rests on the fitted dose curve; in most records, active means well fitted inhibition curve with a large enough effect; inconclusive means small, poorly fitted or top-dose-only effect; inactive means flat fitted curve, though single readings scatter. Peptide text beside a SMILES is read from it.

molecular target: Voltage-gated inwardly rectifying potassium channel KCNH2 (Homo sapiens) (UniProt Q12809); experiment: qHTS Assay for Small Molecule Inhibitors of the Human hERG Channel Activity (AID 588834); settings: U2OS BacMam hERG, FluxOR thallium flux fluorescence; series mostly up to 46.1 µM; activity change, negative = inhibition: at the top concentration;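 further: top concentration of the series differs between compounds; lower thallium flux fluorescence means stronger hERG block; nearly all actives have a fitted effect of over 50% in size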
Sequence (Q12809 whole entry, looked up): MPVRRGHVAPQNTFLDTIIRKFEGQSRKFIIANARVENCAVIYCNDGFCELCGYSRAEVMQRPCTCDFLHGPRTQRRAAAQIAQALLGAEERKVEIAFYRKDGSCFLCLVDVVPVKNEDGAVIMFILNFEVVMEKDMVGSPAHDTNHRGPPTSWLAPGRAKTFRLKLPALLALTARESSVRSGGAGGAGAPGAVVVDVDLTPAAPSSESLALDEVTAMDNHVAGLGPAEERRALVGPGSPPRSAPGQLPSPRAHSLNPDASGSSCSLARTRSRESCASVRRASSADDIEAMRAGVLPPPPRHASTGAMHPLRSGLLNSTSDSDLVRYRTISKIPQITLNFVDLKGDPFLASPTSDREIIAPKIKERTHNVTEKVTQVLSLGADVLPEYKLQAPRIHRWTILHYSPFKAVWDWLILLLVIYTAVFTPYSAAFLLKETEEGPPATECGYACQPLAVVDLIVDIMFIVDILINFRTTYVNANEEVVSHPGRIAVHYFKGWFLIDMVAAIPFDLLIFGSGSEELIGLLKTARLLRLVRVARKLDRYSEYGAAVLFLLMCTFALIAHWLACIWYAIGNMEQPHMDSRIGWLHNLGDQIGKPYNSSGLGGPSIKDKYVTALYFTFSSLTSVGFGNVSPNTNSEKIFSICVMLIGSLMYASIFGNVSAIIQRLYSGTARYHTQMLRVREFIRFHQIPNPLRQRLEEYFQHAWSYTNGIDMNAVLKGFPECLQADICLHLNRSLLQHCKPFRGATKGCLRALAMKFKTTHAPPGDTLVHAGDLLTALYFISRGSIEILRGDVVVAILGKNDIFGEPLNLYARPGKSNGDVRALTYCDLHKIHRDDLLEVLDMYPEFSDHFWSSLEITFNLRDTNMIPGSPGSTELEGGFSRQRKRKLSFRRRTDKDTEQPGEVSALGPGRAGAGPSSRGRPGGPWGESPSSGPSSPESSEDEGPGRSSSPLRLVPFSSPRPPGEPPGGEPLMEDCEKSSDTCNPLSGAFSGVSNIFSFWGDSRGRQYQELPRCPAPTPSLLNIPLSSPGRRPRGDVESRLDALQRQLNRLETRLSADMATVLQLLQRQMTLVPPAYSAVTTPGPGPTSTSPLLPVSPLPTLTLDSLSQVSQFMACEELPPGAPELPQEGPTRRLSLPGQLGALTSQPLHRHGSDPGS
Outline: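 Blockade is seen as reduced FluxOR thallium-flux fluorescence in U2OS cells expressing hERG from a BacMam construct, in Opti-MEM with 2% FCS. Concentration-response data fitted to the Hill equation for AC50.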
On the % scale 0 is the no-effect control and ±100 the full control effect.

| SMILES | activity change, negative = inhibition |
| --- | --- |
| COC(F)(F)C(Cl)Cl | 5.46% (inactive) |
| C=CCSSSCC=C | 8.49% (inactive) |
| CO[C@@H]1[C@@H](O[C@@H]2O[C@H](C)[C@@H](O[C@H]3C[C@@](C)(O)[C@@H](OC(=O)CC(C)C)[C@H](C)O3)[C@H](N(C)C)[C@H]2O)[C@@H](CC=O)C[C@@H](C)C(=O)/C=C/C2OC2C[C@@H](C)OC(=O)C[C@H]1OC(C)=O (some centres not stated) | 8.54% (inactive) |
| CN=C(NC#N)Nc1ccc(C2=NNC(=O)C[C@@H]2C)cc1 | 10.2% (inactive) |
| OCC(S)CS (configuration not stated) | 5.2% (inactive) |
| O=C1C(=O)c2ncccc2-c2cccnc21 | 8.63% (inactive) |
| CC(=O)N[C@@H](CC(=O)O)C(=O)N[C@@H](CCC(=O)O)C(=O)O (Ac-Asp-Glu-OH) | 9% (inactive) |
